Assay results taken from PubChem BioAssay AID463190 (Sanford-Burnham Center for Chemical Genomics, 2010).
The campaign covered roughly 330,000 compounds. About 7,300 (2.2%) were called active. The sample as a whole holds a higher share of actives than the screen did. Values without a mark were called inactive.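 Rule for the calls: active = inhibition of at least 40%; inactive = the rest.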

Assay: growth inhibitors of tim10-1 mutant yeast, primary screen, luminescence, uHTS (AID 463190);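 note: mutant grown at 25 °C; 0% = DMSO wells with yeast and 100% = wells holding no yeast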
Conditions: S. cerevisiae tim10-1 ts strain growth, BacTiter-Glo, 24 h; at 20 µM; hits give high values

SMILES	inhibition
COc1cccc(CNC(=O)C2CCN(S(=O)(=O)c3cccc4cccnc34)CC2)c1	13.9%
CCCCCCSc1nsc(N)n1	26.2%
O=C(Nc1nnc(-c2ccc(Cl)cc2)o1)c1ccccc1Br	6.25%
Cc1onc(-c2ccccc2)c1C(=O)Nc1ccccc1C#N	25%
COc1ccc(N(CC(=O)N/N=C/c2cccs2)S(=O)(=O)c2ccc(OC)c(OC)c2)cc1	11.7%
CC/C(=N\O)C(C)(C)/[N+]([O-])=C/c1ccc(Br)cc1	5.1%
N/C(=N\OC(=O)Nc1ccc(Cl)c(Cl)c1)c1ncc(C(F)(F)F)cc1Cl	49.2% (active)
Cc1ccccc1C1=N/C(=C/c2cccnc2)C(=O)O1	31.3%
C/C(N)=C(/C#N)C(=O)COC(=O)c1cc(-c2ccc(C)cc2)nc2ccccc12	11.4%
O=C(Nc1ccncc1)c1ccccc1[N+](=O)[O-]	0.557%
O=C(Nc1nnc(CCN2CCCCC2)s1)c1cccc(Cl)c1	-12.8%
CCOc1ccc(C(CC(=O)O)NC(=O)Cc2ccccc2)cc1OC (stereo not drawn)	-13.2%
COc1ccccc1C1C(C#N)=C(N)Oc2c1c(-c1ccccc1)nn2-c1ccccc1 (stereo not drawn)	40.7% (active)
C=CCCC(=O)Nc1nc(C)c(-c2csc(Nc3ccc(Cl)cc3)n2)s1	41.2% (active)
COc1ccc(OC)c(S(=O)(=O)n2c([N+](=O)[O-])cnc2C)c1	13.3%
O=C(NC(=S)Nc1ccccc1N1CCCCC1)c1ccc(F)cc1	32.4%
Cc1ccccc1OCC(=O)NCC(=O)OCC(=O)c1ccc2ccccc2c1	18.3%
Cc1nc(NC(=O)CCC(=O)O)sc1C(=O)N(C)C	3.6%
COc1cccc(C(=O)NNC(=O)c2cccc(F)c2)c1	-28.3%
CCc1n[nH]c(=S)n1/N=C/c1c[nH]c2ccc(Br)cc12	12%
CC(C)CNS(=O)(=O)c1ccc(CCC(=O)NCc2ccc(Cl)cc2)cc1	8.22%
O=C(COC(=O)CN1C(=O)C2CCCCC2C1=O)Nc1ccc(F)c(F)c1F (stereo not drawn)	8.83%
CCCCn1ccnc1C(=O)c1cccc(S(=O)(=O)N2c3ccccc3CC2C)c1 (stereo not drawn)	29.3%
Cc1oc2cc([N+](=O)[O-])c(O)c([N+](=O)[O-])c2c1C(=O)c1ccc(Br)cc1	25%

SMILES	inhibition
CCOC(=O)C1=C(C)N=c2s/c(=C\C(=O)OC)c(=O)n2C1c1ccc(OC)cc1 (stereo not drawn)	42.2% (active)
COc1ccc(C(=O)COC(=O)CNC(=O)c2cccs2)cc1Br	-2.83%
Cc1cc(C)cc(NC(=O)C2CCCN(S(=O)(=O)c3ccc4[nH]c(=O)ccc4c3)C2)c1 (stereo not drawn)	-13.6%
COC(=O)c1ccccc1NC(=O)C1CC(=O)N(c2ccc(OC)cc2)C1 (stereo not drawn)	3.6%
CCOC(=O)Cc1csc(NC(=O)CSc2nnc(-c3cccnc3)n2Cc2ccco2)n1	13.4%
COc1ccc(CN(C)C(C)C(=O)NC2CCCc3ccccc32)cc1 (stereo not drawn)	23.2%
Cc1ccc(-n2nc(C)c(/C=N/NC(=O)c3cccs3)c2Cl)cc1	-6.6%
COc1ccc(Cl)cc1NC(=O)Cn1nc(-c2ccc(C)cc2)n(C)c1=S	2.15%
COc1cccc(NS(=O)(=O)c2ccc3[nH]cc(C(=O)NCCCOC(C)C)c(=O)c3c2)c1	19.3%
Cc1ccc(NNC(=O)c2c(F)cccc2Cl)cc1Cl	14%
O=C(Oc1c(-c2ccco2)oc2ccccc2c1=O)c1cccnc1	45.4% (active)
O=[N+]([O-])c1c(NCCO)cc(Sc2nc3ccccc3s2)c2nonc12	42.6% (active)
Cc1ccc(/C=N/NC(=O)c2cc3ccccc3cc2O)o1	15.5%
CCN(CC(=O)NCc1cccs1)c1nnnn1-c1ccccc1	-19.2%
O=C1[C@@H](c2ccccc2)[C@@H](c2ccccc2)N1c1cccnc1	66.6% (active)
COc1ccc(Cn2c(=O)cc(C)[nH]c2=S)cc1	-11.8%
CN(C)CCCN(C(=O)c1ccc(S(=O)(=O)N2CCCCCC2)cc1)c1nc2ccc(Br)cc2s1	26.2%
C/C=C(/C)C(=O)O[C@@H]1c2cc3c(c4c2[C@@]2(CO4)C(=O)C(OC)=C(OC)C=C2C[C@@H](C)[C@H]1C)OCO3	13.3%
COc1ccc2nc(N3CCN(C(=O)c4ccc([N+](=O)[O-])o4)CC3)sc2c1	42.2% (active)
O=C(NCc1ccccc1Cl)C1CCC(CNc2c(N3CCCCC3)c(=O)c2=O)CC1 (stereo not drawn)	-8.66%
Cc1ccc(C2=NN(C(=O)COc3ncnc4ccccc34)C(c3ccco3)C2)cc1 (stereo not drawn)	-2.47%
COc1ccc(/C=C2\SC(=O)N(CCC(=O)NCCCn3ccnc3)C2=O)cc1	8.52%
COCCNc1nc(-n2nc(C)cc2C)nc2sc3c(c12)CCCC3	30.3%
Cc1nc2ccccn2c1C(=O)NN=C1CCN(C)CC1	1.25%

SMILES	inhibition
COc1cccc(CNc2nc(C(F)(F)F)nc3ccccc23)c1	39.2%
NS(=O)(=O)c1ccc(N=Nc2c(O)[nH]c3ccc(Br)cc23)cc1	-13%
Cc1ccc(COC(=O)CN2C(=O)NC3(CCCC3)C2=O)cc1	23.6%
CCOC(=O)c1c(C)oc2cc(Sc3ccccc3)c(O)c(O)c12	34.3%
COc1ccc(-c2cc(C3CCN(c4ncccc4[N+](=O)[O-])CC3)[nH]n2)cc1	49.2% (active)
CCOc1ccc(C(C)C)cc1S(=O)(=O)n1nc(C)cc1C	36.6%
O=C(O)CSCc1ccc(C(=O)O)o1	3.55%
CC(C)CCNC(=O)c1ccc2c(Cl)c3c(nc2c1)CCC3	41% (active)
Cc1cc2ccccn2c1C(=O)c1cccc(F)c1	-8.04%
Nc1c(C(=O)O)cnn1-c1ccccc1	2.2%
CC(=O)Nc1ccc(/C=C/C(=O)c2ccccc2)cc1	51.4% (active)
COc1ccc(OC)c(C(O)c2nc3ccccc3n2C)c1 (stereo not drawn)	12%
CC(OC(=O)c1ccccc1N1C(=O)C2C3CCC(C3)C2C1=O)C(=O)c1ccccc1 (stereo not drawn)	22.1%
Cc1ccc(C(=O)N/C(=C/c2cccs2)C(=O)N2CCCCC2)cc1	19.1%
O=C(c1cccc(Cl)c1)N1CCN(Cc2ccccc2)CC1	-7.29%
COc1ccc(-c2ccc3nnc(SCC(=O)Nc4ccc(NC(C)=O)cc4)n3n2)cc1	-13%
O=C(Nc1cccc(F)c1)NC1CCCCCCC1	45.3% (active)
Cc1ccc(-c2csc(-c3cc(C)on3)n2)cc1	11.2%
CC(=O)Oc1ccc(C(=O)Nc2nccs2)cc1	8.42%
COC(C/C=C/C(=O)[C@@H](C)OCc1ccccc1)OC	54.5% (active)
C/C(=N/O)c1ccc(N2C(=O)C3C4C=CC(C3C2=O)C2C3C(=O)N(c5ccc(/C(C)=N/O)cc5)C(=O)C3C42)cc1 (stereo not drawn)	6.62%
O=S(=O)(c1ccc(Cl)cc1)c1nc(-c2ccco2)oc1N1CCCCC1	26.4%
O=C(Nc1ccccc1Cl)/C(Cl)=C(\Cl)S(=O)c1ccccc1 (stereo not drawn)	78.1% (active)
Cc1onc(-c2ccccc2Cl)c1C(=O)N(Cc1ccc(N(C)C)cc1)C(C)C	23.4%

SMILES	inhibition
O=C1CCCc2c1[nH]c1ccc(Br)cc21	13.5%
COCCCNS(=O)(=O)c1cccc(S(=O)(=O)c2cccc(S(=O)(=O)NCCCOC)c2)c1	2.99%
CC(C)(C)c1cc(CN2CCN(CCC#N)CC2)cc(C(C)(C)C)c1O	-1.87%
O=C(c1ccc(F)cc1)n1c(=S)nc2ccccn21	26.9%
Cc1cc(N)n2nc(-c3ccc(C(C)(C)C)cc3)cc2n1	57% (active)
O=C(/C=C/c1cccs1)c1cc(Cl)ccc1OC(=O)N1CCOCC1	50.2% (active)
CCc1ccc(-c2cc3c(=O)n(CC(=O)NCCCN4CCN(Cc5ccccc5)CC4)nc(C)n3n2)cc1	43.7% (active)
C#CC(CCN1CCCCC1)(OC)c1ccccc1 (stereo not drawn)	7.91%
CNC(=O)c1csc(-c2ccccc2)n1	8.44%
COc1ccc(-c2nc3ccccc3c(=O)n2CCc2ccc(O)cc2)cc1	25.8%
COc1ccc2c(c1)O/C(=C\c1ccccc1O)C2=O	18%
Cc1cc(C(=O)NNC(=S)Nc2ccccc2C)cs1	24%
Cc1nnnn1/C(=C\c1ccccc1)C(=O)OCC(=O)N1CC2(C)CC1CC(C)(C)C2 (stereo not drawn)	56.1% (active)
CCCn1c(SCC(=O)Nc2ccc(C)c(S(=O)(=O)N3CCOCC3)c2)n[nH]c1=O	11.7%
CCn1nccc1C(=O)Nc1ccc(Cl)c(Cl)c1	44% (active)
Cn1cnc(S(=O)(=O)Nc2ccc3c(c2)OCCO3)c1	-19.7%
COc1ccc(/C(=N\O)c2nccc3cc(OC)c(OC)cc23)cc1OC	17.4%
O=C(C1CCCN(S(=O)(=O)c2ccccc2)C1)N1CCN(c2ccc(F)cc2)CC1 (stereo not drawn)	17.6%
CC(C)(C)NC(=O)NC(=O)COC(=O)C1(C)CC1(Cl)Cl (stereo not drawn)	21.3%
OCCC1CN(Cc2ccccc2-c2ccco2)CCN1Cc1ccsc1 (stereo not drawn)	17.5%
COc1cc(NC(=O)C2CCN(c3cnccn3)CC2)cc(OC)c1	18.5%
